Among all 120,000 compounds or so, fewer than 10 were called active. About 4% were inconclusive and are not listed. Calls follow the shape of the dose curve; as a rule, active = well fitted curve in the direction sought with a large enough effect in the signal ratio (not every such curve was filed as active); inconclusive = small, poorly fitted or top-dose-only effect, or a change in a side signal; inactive = no such curve, though single readings can be large or run the other way; the % refers to the signal ratio. The list is a sample of the results.

Chain of Inositol monophosphatase 1 (Rattus norvegicus) (P97697 whole entry, looked up): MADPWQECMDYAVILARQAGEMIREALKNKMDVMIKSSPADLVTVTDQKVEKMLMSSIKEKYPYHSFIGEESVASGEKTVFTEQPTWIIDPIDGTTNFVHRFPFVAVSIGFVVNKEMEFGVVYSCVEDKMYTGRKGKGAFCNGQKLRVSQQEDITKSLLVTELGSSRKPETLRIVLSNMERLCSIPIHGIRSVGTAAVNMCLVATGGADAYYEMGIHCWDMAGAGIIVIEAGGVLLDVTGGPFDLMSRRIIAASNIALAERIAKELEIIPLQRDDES

The experiment deals with Inositol monophosphatase 1 (Rattus norvegicus) (UniProt P97697). Nature of the experiment: qHTS Assay for Identifying the Cell-Membrane Permeable IMPase Inhibitors.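 Also: higher means more IMPase inhibition seen as more IP1 and lower FRET ratio.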 The settings on record: CHO-M1 cells, HTRF TR-FRET ratio; series mostly up to 46.1 µM. The source says:
NCGC IMPase Assay Overview
Lithium has been widely used for the treatment of bipolar disorder. But lithium has a narrow therapeutic index and it can cause side effects such as thirst, weight gain, tremor, polyuria and memory problems. Although the mechanism for lithium action in treatment of bipolar disorder is still not fully understood, inhibition of inositol monophosphatase (IMPase) and the subsequent depletion of the inositol pool in living cells have been implicated as the primary therapeutic benefit of lithium therapy. Therefore, a selective IMPase inhibitor with reduced side effects might be a good drug candidate to replace lithium for the treatment of bipolar disorder. Several IMPase inhibitors have been discovered previously. However, they are not suitable for therapeutic use because of their poor cell membrane penetrability or oral bioavailability; the development of new cell-permeable IMPase inhibitors is needed.
IMPase catalyzes the hydrolysis of inositol-1-phosphate (IP1) to release free inositol. Binding of an agonist to a Gq coupled GPCR results in the activation of PLC, which hydrolyzes the PIP2 to form inositol-1,4,5-trisphosphate (IP3) and diacyl glycerol (DAG). While DAG activates protein kinase C (PKC), IP3 triggers the elevation of intracellular free Ca2+. The IP3 is very rapidly inactivated by hydrolysis to IP2, IP1 and then inositol by a series of enzymes including IMPase. Free inositols are used for synthesis of PI and thus start another inositol cycle.
To identify new cell-permeable IMPase inhibitors, we developed a cell-based IMPase assay in which the cytosolic IP1 is measured by a time-resolved fluorescence resonance energy transfer (TR-FRET) assay. In this assay, an IP1 specific antibody is used to detect the labeled IP1 tracer. When the cell lysate contains the elevated IP1 due to the inhibition of IMPase, the TR-FRET between the labeled antibody and IP1 tracer is disrupted resulting in a reduction in the total signal. Since the TR-FRET is used, this cell-based assay is a homogenous assay without cell wash and medium change that is suitable for assay miniaturization and HTS.
NCGC IMPase Assay Protocol Summary
A Chinese hamster ovary (CHO) cell line stably expressing the M1 receptor (CHO-M1) was obtained from ATCC and maintained in F-12 Kaighn's media (Invitrogen, Carlsbad, CA, 21127) supplemented with 10 % FBS, 100 units/ml penicillin, 100 ug/ml streptomycin and 250 ug/ml geneticin at 37C, 5% CO2 in a humidified atmosphere. Before the assay, aliquots of cells were frozen and stored at -135C. The assay was performed in 1536-well format. Data are reported for both the ratio of the two emission wavelengths, and also for the component 'donor' channel, Em2=620. […] AC50 values were determined from concentration-response data modeled with the standard Hill equation.
IMPase 1536-well assay protocol:
(1) Plate 4 ul/well (2000 cells) of cell suspension from frozen CHO-M1 Cells in white, tissue culture treated 1536-well plates that are cultured at 37C, 5 % CO2 for 16 to 30 hours.
(2) Add 23 nl/well of compound in DMSO solution. The final titration for each compound was between 0.6 nM and 46 uM.
(3) Add 1 ul of carbachol (50 uM in stimulation buffer containing10mM HEPES, 1mM CaCl2, 0.5 mM MgCl2, 4.2 mM KCl, 146 mM NaCl, 5.5 mM glucose, 50mM LiCl, pH 7.4.
(4) Incubation at 37C, 5 % CO2 for 30 min.
(5) Add 1 ul/well of d2-conjugated IP1 (d2-IP1) and 1 ul/well of Eu+ cryptate conjugated anti-IP1 antibody (Eu+-Ab) prepared in the cell lysis buffer, both from the IP-One kit (Cisbio, MA).
(6) Incubate at room temperature for 10 minutes.
(7) Detect the assay plate (Ex = 320, Em1 =665 and Em2 620) in a ViewLux plate reader.
inositol monophosphatase, IMPase, IMPase inhibitor, lithium, bipolar disorder, IP-One, HTRF, qHTS, NIH roadmap, NCGC
Note: In the gene ID and protein GI references for this assay, rat IMPase is referenced instead of hampster as hamster accession numbers were not available.
With `CCOc1ccc(S(=O)(=O)N(CC(=O)NCCSCc2ccc(C)cc2)c2ccccc2)cc1`, the result was inactive.
For `Cc1ccc(C)c(N2CCN(Cc3nnc(-c4ccccc4)o3)CC2)c1`, the result was inactive.
Take `COC(=O)Cc1ccc(NC(=S)NCc2ccc(Cl)cc2)cc1`: the result was inactive.
The result for `CCOc1cccc2c1N[C@@H](c1ccc(C(=O)O)cc1)[C@H]1CC=C[C@@H]21` reads “inactive”; that for `NC(=S)N/N=C/c1coc2cc(Cl)ccc2c1=O`, “inactive”.
The result for `CCc1ccc2oc(-c3ccc(NC(=O)c4cc5ccccc5o4)cc3)nc2c1` reads “inactive”; that for `CCOc1ccc(C2CC(=O)c3c([nH]c(C(=O)OCc4ccccc4)c3C)C2)cc1` (configuration not stated), “inactive”; that for `Cc1ccc(C)c(NC(=O)C(OC(=O)c2ccc(C)s2)c2ccccc2)c1` (configuration not stated), “inactive”.
With `CCOc1ccc(NC(=O)c2c(NC(=O)Cc3ccccc3)sc3c2CCC(C)C3)cc1` (configuration not stated), the result was inactive.
The entry for `Cc1ccc(NC(=O)C(=O)NCc2ccc(/C=N/NC(=O)c3c(C)nc4cc(C)ccn34)o2)cc1` is “inactive”.
The entry for `Cc1ccc(C)c(OCC(=O)Nc2sc3c(c2C#N)CCCC3)c1C` is “inactive”; for `Cc1nc(SCC(=O)Nc2ccc(C(=O)O)cc2)n[nH]1` it is “inactive”.
As for `CCOC(=O)c1c(NC(=S)NC(=O)/C=C/c2cccs2)sc(C)c1C`, the result was inactive.
The entry for `CCCOC(=O)c1c(NC(=O)c2cc3nc(-c4ccc(OC)cc4)cc(C(F)(F)F)n3n2)sc2c1CCCC2` is “inactive”; for `Cc1cccc(-c2nnc(SCC(=O)N3CCCc4ccccc43)o2)c1` it is “inactive”; for `CCOC(=O)/C(C#N)=C/c1ccc(N2CCN(Cc3ccccc3)CC2)cc1` it is “inactive”.
Regarding `CCOc1ccc(S(=O)(=O)Nc2ccc3oc4c(c3c2)CC(C)CC4)cc1` (configuration not stated), the result was inactive.
As to `Cc1ccc(CSCC(N)C(=O)O)cc1` (configuration not stated), the result was inactive.
The entry for `CCC1=Nc2cc(C(=O)NCC(C)c3ccccc3)ccc2Sc2ccc(C)cc21` (configuration not stated) is “inactive”.
The result for `CCOC(=O)c1ccc(NC(=O)c2ncn(-c3ccccc3)n2)cc1` reads “inactive”; that for `COCCNC(=O)c1ccc(N2CCC3(CC2)OCCO3)c([N+](=O)[O-])c1`, “inactive”; that for `O=C(Nc1ccc2oc(-c3ccc(O)c(Br)c3)nc2c1)c1cc2ccccc2o1`, “inactive”.
Consider `Cc1c(NS(=O)(=O)c2ccc(NC3CCCC3)c([N+](=O)[O-])c2)c(=O)n(-c2ccccc2)n1C`, for which the outcome was inactive.
As for `O=C(CCS(=O)(=O)c1cc(Br)cc2c1N(C(=O)C1CC1)CC2)Nc1ccc(Br)cc1F`, the result was inactive.
The entry for `COc1ccc(OC)c(/C=C/C(=O)OCC(=O)Nc2ccc3c(c2)OCCO3)c1` is “inactive”; for `COc1cccc(N=C2SC(C(=O)Nc3cccc(Cl)c3)CC(=O)N2C)c1` (configuration not stated) it is “inactive”; for `COc1ccc([N+](=O)[O-])cc1NC(=O)c1ccc(N(Cc2ccccc2C)S(C)(=O)=O)cc1` it is “inactive”.

The values are drawn from PubChem BioAssay AID901 (National Center for Advancing Translational Sciences (NCATS), 2007).
